From PubChem BioAssay (NCATS) come the findings set out here.

A number with no mark means an inactive call. Results filed as inconclusive are left out. Calls of active or inactive are those of the source. Unless noted, the call rests on the fitted dose curve; in most records, active means well fitted curve in either direction with a large enough effect (not every such curve was filed as active); inconclusive means small, poorly fitted or top-dose-only effect, or another doubt; inactive means flat fitted curve, though single readings scatter.

Experiment [1] can be described thus: AP1 Signaling Pathway (AID 357).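 Further: ME-180 reporter cells stimulated with EGF at its EC50 level; on the % scale 0 is the no-effect control and ±100 the full control effect.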 As to conditions: ME-180 AP-1-bla reporter, EGF-induced, beta-lactamase ratio, 5 h; at 7.69 µM (top of the series) unless noted. Put shortly: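 First, ME-180 AP-1-bla cells were cultured overnight at 37 °C in low-serum Opti-MEM. Next, titrated compounds with EC50 EGF were incubated 5 hours. Finally, CCF4 was added for 2.5 hours and the 460/530 nm ratio recorded.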

The target in experiment [2] is Cytochrome P450 1A2 (Homo sapiens) (UniProt P05177). As to the kind of experiment: p450-cyp1a2 (AID 410; calls by dose curve; further: potency means the concentration at half of the fitted maximal effect;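 on activity change, negative = inhibition: -100% = full effect of reference inhibitor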). Put shortly: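 Read-out is luminescence from luciferin produced by CYP1A2 demethylation of Luciferin-ME (100uM, at Km). Detection reagent stopped the 60 min NADPH-dependent reaction; signals were normalized to 57 uM furafylline.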
The nature of experiment [3]: NFAT Signaling Pathway (AID 444).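 Further: carbachol stimulus at about its EC50 of 1 µM final; on the % scale 0 is the no-effect control and ±100 the full control effect.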 As to conditions: Jurkat NFAT-bla M1, carbachol, beta-lactamase ratio, 5 h; at 7.69 µM (top of the series) unless noted. The method, boiled down: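 Jurkat cells with NFAT-driven β-lactamase reporter and co-expressed M1 receptor, stimulated with carbachol (final 1 uM, ~EC50), compound titration, 5 h at 37 °C. CCF4 loaded 1 h at RT; 460/530 nm ratio gave %activity and AC50.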

A short description of experiment [4]: Stat Signaling Pathway (AID 446).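 Further: ME-180 cervical cancer cells given 40 pM IL-6 alongside compound; SIE-controlled beta-lactamase reporter measured as 460/530 nm FRET emission ratio; on the % scale 0 is the no-effect control and ±100 the full control effect.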 As to conditions: ME-180 SIE beta-lactamase reporter, IL-6 stimulated, 5 h; at 7.69 µM (top of the series) unless noted. The method, boiled down:
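Normalization used AC90 stimulation (300 pM IL-6) and AC90 inhibition (125 nM pan-JAK inhibitor at 40 pM IL-6). The underlying signal is SIE-driven beta-lactamase in ME-180 cells after 5 h IL-6 exposure with compound.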

For experiment [5], the target named is Glucocorticoid receptor (Homo sapiens) (UniProt P04150). As to the kind of experiment: GR-EFC Redistribution (AID 451; calls by dose curve; further: potency means the concentration at half of the fitted maximal effect). To be noted: CHO-K1 GR-EFC translocation, beta-gal luminescence, 2 h. The method, boiled down:
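CHO-K1 cells expressing nuclear EA and GR-ED fragments of b-gal; compounds titrated up to 46 uM final, 2 h at 37 C. GR nuclear translocation read as complemented b-gal luminescence after 1 h RT detection.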

Experiment [6] concerns the target 3',5'-cyclic-AMP phosphodiesterase 4B (Homo sapiens) (UniProt Q07343). The experiment is described as follows: qHTS Assay for Inhibitors of PDE-IV (AID 607; active means well fitted activation curve with a large enough effect in the main read-out, with a control signal flat, not every such curve was filed as active; further: % of control where 0% means no effect). Put shortly:
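HEK293 ACTOne cells with CNG channel (1000/well), endogenous PDE4; membrane potential dye, compounds up to 22.9 uM final. Fluorescence Ex 535/Em 590; RO 20-1724 (100 uM final) as reference.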
(qHTS replaces the single test concentration by a dilution series.)

The nature of experiment [7]: Primary qHTS for small molecule stabilizers of the endoplasmic reticulum resident proteome: Secreted ER Calcium Modulated Protein (SERCaMP) assay (AID 1508630; active means well fitted curve in the direction sought with a large enough effect; an effect the other way counts as inactive or inconclusive; further: on the % scale 0 is the no-effect control and ±100 the full control effect). The method, boiled down: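 The SH-SY5Y reporter protocol was run at 3 concentrations up to 38.3 uM (primary) or 11 concentrations (follow-up): 16 h compound, 100 nM thapsigargin for 4 h, then extracellular luciferase luminescence.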

The target of experiment [8] is Lysosomal acid glucosylceramidase (Homo sapiens) (UniProt P04062). As to the kind of experiment: Glucocerebrosidase-p2 (AID 348; in the data active means potency below about 10 µM; further: potency means the concentration at half of the fitted maximal effect). As to conditions: purified GBA, blue fluorogenic substrate, 40 min. The method, boiled down:
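Normal human glucocerebrosidase (0.2 nM) with blue fluorogenic substrate (80 uM final) in citrate/phosphate pH 5.9 with 10mM sodium taurocholate, 0.01% tween-20; 40 min RT, NaOH/glycine stop; fluorescence Ex 365/Em 440; AC50 from a titration from 0.6 nM upwards.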

Experiment [9] has as its target Mitogen-activated protein kinase 10 (Mus musculus) (UniProt Q61831). The experiment is described as follows: JNK3 AlphaScreen Assay (AID 530). Put shortly: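 HepG2 lysate (IL-1b/TNFa pre-activated) + biotin-GST-cJun 1-79 + anti-pSer73 cJun; cpd titration, 15 min RT; ATP 10 uM start; Tris pH 7.6, MgCl2, DTT, vanadate; beads in EDTA buffer; AlphaScreen.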
For orientation: Bead proximity is the source of the signal in Alpha formats.

The target of experiment [10] is Glucocorticoid receptor (Homo sapiens) (UniProt P04150). The experiment is described as follows: GR-GFP Redistribution (AID 450;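 active means compounds whose dose series gives a full or clear partial fitted curve of increased nuclear translocation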; further: potency means the concentration at half of the fitted maximal effect). As to conditions: U2OS GR-GFP nuclear translocation, laser cytometry, 2 h.
The target of experiment [11] is Cytochrome P450 3A4 (Homo sapiens) (UniProt P08684). As to the kind of experiment: qHTS Assay for Activators of Cytochrome P450 3A4 (AID 885; active means well fitted curve in the direction sought with a large enough effect; an effect the other way counts as inactive or inconclusive; further: nearly all actives have a fitted effect of over 65% in size). The method, boiled down:
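Human CYP3A4 dealkylates Luciferin-PPXE to luciferin, which luciferase detection converts to light. Substrate was at its KM (25uM), buffer 200mM KPO4, reaction 60 min at RT.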

Experiment [12] is described as follows: qHTS Assay for Identification of Small Molecule Agonists for Hypoxia Response Element Signaling Pathway (AID 914; active means well fitted activation curve with a large enough effect in the signal ratio, with a control signal flat, not every such curve was filed as active; the % refers to the signal ratio; further: potency means the concentration at half of the fitted maximal effect). As to conditions: ME-180 (cervical carcinoma) HRE-bla reporter, beta-lactamase ratio, CoCl2, 17 h; activation: stronger effect = higher value. Put shortly: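 Positive modulation of EC50 CoCl2-induced hypoxia response element signaling is measured in ME-180 cells with a beta-lactamase reporter. Compounds are titrated, incubation runs 17 hours, and %Activity derives from the blue/green ratio.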

Chain of Lysosomal acid glucosylceramidase (Homo sapiens) (P04062 whole entry, looked up): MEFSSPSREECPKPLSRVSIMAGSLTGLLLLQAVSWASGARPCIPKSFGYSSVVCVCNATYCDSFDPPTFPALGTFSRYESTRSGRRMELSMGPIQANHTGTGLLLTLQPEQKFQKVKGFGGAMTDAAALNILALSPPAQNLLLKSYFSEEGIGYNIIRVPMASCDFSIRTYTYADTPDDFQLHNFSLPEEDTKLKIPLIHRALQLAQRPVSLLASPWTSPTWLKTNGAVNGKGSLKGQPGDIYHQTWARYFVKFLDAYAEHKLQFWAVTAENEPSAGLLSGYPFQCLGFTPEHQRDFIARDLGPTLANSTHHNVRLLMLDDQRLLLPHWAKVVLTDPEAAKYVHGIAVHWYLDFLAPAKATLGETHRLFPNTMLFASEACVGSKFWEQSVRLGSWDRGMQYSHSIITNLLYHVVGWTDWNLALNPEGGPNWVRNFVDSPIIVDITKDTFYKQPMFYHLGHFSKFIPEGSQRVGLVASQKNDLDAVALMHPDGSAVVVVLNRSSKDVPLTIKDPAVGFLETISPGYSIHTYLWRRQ
Chain of 3',5'-cyclic-AMP phosphodiesterase 4B (Homo sapiens) (Q07343 whole entry, looked up): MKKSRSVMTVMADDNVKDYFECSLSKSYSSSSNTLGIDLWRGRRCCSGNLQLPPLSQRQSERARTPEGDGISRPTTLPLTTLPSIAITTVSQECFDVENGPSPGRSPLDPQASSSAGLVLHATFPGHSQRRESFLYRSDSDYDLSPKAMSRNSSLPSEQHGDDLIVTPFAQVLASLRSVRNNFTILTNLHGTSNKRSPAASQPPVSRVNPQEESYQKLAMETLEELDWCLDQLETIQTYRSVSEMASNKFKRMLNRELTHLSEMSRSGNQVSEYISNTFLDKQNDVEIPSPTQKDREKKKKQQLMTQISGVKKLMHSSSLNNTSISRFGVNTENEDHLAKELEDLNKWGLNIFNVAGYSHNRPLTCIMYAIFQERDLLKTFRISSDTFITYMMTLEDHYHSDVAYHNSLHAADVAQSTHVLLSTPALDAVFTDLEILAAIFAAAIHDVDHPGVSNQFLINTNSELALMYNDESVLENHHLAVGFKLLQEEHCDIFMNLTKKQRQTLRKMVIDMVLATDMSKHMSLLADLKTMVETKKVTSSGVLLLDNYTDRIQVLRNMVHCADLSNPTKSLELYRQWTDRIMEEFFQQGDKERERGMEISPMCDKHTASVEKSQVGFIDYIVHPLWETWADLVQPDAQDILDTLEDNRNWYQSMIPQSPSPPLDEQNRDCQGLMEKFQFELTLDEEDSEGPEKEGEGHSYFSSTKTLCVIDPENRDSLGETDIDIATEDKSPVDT
Chain of Glucocorticoid receptor (Homo sapiens) (P04150 whole entry, looked up, the tested form may be a part): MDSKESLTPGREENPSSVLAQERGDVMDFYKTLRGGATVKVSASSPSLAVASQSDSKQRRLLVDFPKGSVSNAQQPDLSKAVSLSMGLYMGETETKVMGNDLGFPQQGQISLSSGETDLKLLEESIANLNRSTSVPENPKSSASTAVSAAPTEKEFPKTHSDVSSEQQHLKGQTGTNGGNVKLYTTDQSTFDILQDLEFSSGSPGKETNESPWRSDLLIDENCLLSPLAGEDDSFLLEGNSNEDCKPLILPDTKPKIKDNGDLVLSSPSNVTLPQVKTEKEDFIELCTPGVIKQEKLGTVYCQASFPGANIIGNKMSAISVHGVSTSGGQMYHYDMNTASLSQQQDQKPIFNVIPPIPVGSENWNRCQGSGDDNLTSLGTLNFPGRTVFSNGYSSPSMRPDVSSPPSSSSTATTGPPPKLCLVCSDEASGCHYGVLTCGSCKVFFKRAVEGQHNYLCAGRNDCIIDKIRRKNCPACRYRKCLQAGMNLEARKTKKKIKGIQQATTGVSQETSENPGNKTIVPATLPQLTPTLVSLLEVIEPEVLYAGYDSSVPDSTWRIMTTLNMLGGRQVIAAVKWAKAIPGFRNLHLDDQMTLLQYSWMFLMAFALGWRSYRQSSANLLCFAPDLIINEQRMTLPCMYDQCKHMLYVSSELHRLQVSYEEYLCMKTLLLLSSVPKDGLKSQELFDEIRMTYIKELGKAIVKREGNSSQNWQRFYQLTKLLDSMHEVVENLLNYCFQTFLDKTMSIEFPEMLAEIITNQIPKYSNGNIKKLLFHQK
Chain of Cytochrome P450 1A2 (Homo sapiens) (P05177 whole entry, looked up): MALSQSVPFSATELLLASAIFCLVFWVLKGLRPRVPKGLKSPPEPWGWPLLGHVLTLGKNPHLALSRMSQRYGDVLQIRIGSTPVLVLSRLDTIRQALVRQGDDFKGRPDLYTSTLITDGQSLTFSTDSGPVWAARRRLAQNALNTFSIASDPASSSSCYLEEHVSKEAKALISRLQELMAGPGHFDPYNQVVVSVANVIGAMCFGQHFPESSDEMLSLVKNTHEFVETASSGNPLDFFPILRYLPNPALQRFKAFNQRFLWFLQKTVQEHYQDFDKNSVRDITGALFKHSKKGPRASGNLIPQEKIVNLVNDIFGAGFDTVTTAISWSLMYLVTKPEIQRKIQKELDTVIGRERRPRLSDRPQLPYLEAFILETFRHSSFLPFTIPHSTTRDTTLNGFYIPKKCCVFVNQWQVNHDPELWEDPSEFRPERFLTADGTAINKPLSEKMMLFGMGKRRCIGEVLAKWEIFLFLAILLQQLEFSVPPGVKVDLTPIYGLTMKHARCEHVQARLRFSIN
Chain of Cytochrome P450 3A4 (Homo sapiens) (P08684 whole entry, looked up): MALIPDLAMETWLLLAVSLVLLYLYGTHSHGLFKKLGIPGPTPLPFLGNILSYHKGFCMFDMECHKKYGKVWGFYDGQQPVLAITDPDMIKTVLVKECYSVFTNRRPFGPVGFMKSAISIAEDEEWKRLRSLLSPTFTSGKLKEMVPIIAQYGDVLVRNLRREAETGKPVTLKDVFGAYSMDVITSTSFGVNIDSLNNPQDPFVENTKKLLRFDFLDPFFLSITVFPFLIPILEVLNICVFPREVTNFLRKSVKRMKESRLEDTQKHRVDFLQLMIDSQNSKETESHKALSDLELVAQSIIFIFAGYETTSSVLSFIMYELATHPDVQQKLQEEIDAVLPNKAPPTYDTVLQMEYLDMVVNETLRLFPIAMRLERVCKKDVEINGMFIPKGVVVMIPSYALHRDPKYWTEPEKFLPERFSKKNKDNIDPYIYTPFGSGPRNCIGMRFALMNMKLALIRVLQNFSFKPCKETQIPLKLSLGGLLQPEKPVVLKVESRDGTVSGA

As to `O=C(c1cnccn1)N1CCC2(CC1)CN(c1ccccc1)C2`, the results for the activity change, negative = inhibition in [1] and in experiment [3] were -9.4% and 14%, respectively. The Potency entry in experiment [2] and in experiment [6] was “inactive” throughout. Besides, the activity, negative = inhibition in [4] was -6.18%. For the same compound, the Potency in [5] is above 46 µM. Besides, in experiment [7], the result was inactive.

Regarding `COc1ccc(C(=O)N2CCC3(CCCN(C(=O)NC(C)C)C3)CC2)cc1`, the results for the Potency in experiment [8] and in experiment [5] were above 11.4 µM and above 46 µM, respectively. Further, the activity change, negative = inhibition in experiment [3] is 2.69%. In addition, the activity, negative = inhibition in experiment [4] was 0.47%. The Potency entry in [9] and in experiment [6] was “inactive” throughout. Moreover, the outcome in experiment [7] was inactive.

As for `O=C(c1cnccn1)N1CCC2(CCCN(Cc3ccncc3)C2)CC1`, the activity change, negative = inhibition in [1] is -12.8%. The activity, negative = inhibition in experiment [4] was 6.38%. In addition, the Potency in experiment [5] is above 46 µM. The Potency entry in [9] and in [6] was “inactive” each time. In experiment [7], the outcome was inactive.

For `COc1ccc(-c2nc3cnc(N4CCN(C)CC4)nc3n(CCC#N)c2=O)cc1`, the Potency was above 11.4 µM in [8], above 9.22 µM in [10], above 46 µM in [5] and 3.16 µM (active) in experiment [12]. In addition, the Potency entry in experiment [9], in [6] and in [11] was “inactive” each time. Further, in experiment [7], the result was inactive.

As to `CN(C)c1ncc2nc(-c3ccccc3)c(=O)n(C3CC3)c2n1`, the Potency is above 11.4 µM in experiment [8]; 2.51 µM (active) in [2]; above 9.22 µM in [10]; above 46 µM in [5]; 3.16 µM (active) in experiment [12]. The result in [7] was inactive.

Turning to `COc1cccc(Nc2ncc3nc(-c4ccc(F)cc4)c(=O)n(C[C@H]4CCCO4)c3n2)c1`, the Potency is above 11.4 µM in [8], above 9.22 µM in [10] and above 46 µM in experiment [5]. Also, the activity change, negative = inhibition in experiment [3] is -9.67%. The activity, negative = inhibition in experiment [4] was -5.57%. Moreover, the Potency entry in [9] and in experiment [6] was “inactive” throughout. Moreover, the result in experiment [7] was inactive.

For `Cn1c(=O)c(-c2cccc(Cl)c2)nc2cncnc21`, the results for the activity change, negative = inhibition in [1] and in [3] were -7.56% and -2.65%, respectively. Also, the figures for the Potency in experiment [2], in experiment [10] and in [5] were 0.501 µM (active), above 9.22 µM and above 46 µM, respectively. Further, the activity, negative = inhibition in [4] was -10.2%. In addition, the Potency entry in experiment [9] and in [6] was “inactive” each time. The result in [7] was inactive.

For `COC(=O)N1CCC2(CCN(C(=O)Nc3cccc(F)c3)CC2)CC1`, the activity change, negative = inhibition in experiment [1] is -21.3%; in [3] it was -11.6%. In addition, the values for the Potency in experiment [2] and in experiment [5] were 12.6 µM (active) and above 46 µM, respectively. In addition, in experiment [4], the activity, negative = inhibition was 22.8%. Also, the Potency entry in experiment [9] and in experiment [6] was “inactive” each time. Further, the outcome in [7] was inactive.
